About 79,000 compounds went through this panel and 15% of them were active in at least one assay; those are over-represented in the sample as a whole. The source made the active and inactive calls. Cut-off read from the data, not from the text of the source: active = growth inhibition above about 70%; inactive = the rest. Where a SMILES comes first, the peptide text is derived from it. [ ]: non-standard residue; d: D form. The star is where a group is joined. Cbz = O=C(OCc1ccccc1)*; Nva = CCC[CH](N)C(=O)O
Experiments:
[1] = NCI Yeast Anticancer Drug Screen. Data for the rad50 strain (AID 155);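 note: 0% = growth of vehicle-only cultures of the same strain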; details: S. cerevisiae rad50 strain growth inhibition; at 50.0 µM; active compounds read high
Method in brief: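 Cells are treated with compound, grown, and their growth is then scored against vehicle-only cultures of the same repair-deficient yeast strain.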

[2] = NCI Yeast Anticancer Drug Screen. Data for the mec2-1 strain (AID 157); details: S. cerevisiae mec2-1 strain, at 50.0 µM, active compounds read high
Method in brief: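 Cells of the genetically defined mec2-1 yeast strain are incubated with test compound. Inhibition of growth is calculated against vehicle-treated controls.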

[3] = NCI Yeast Anticancer Drug Screen. Data for the sgs1 mgt1 strain (AID 161);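 note: 0% = growth of cultures given vehicle only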; details: S. cerevisiae sgs1 mgt1 strain, at 50.0 µM, active compounds read high
Method in brief: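 Mutant yeast exposed to compound; growth scored against vehicle-only wells.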

[4] = NCI Yeast Anticancer Drug Screen. Data for the cln2 rad14 strain (AID 165);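 note: 0% = growth equal to vehicle treated cultures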; details: S. cerevisiae cln2 rad14 strain, at 50.0 µM, active compounds read high
Method in brief: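 The screen exposed genetically defined yeast (cln2 rad14) to test compounds and scored growth inhibition relative to vehicle-treated controls.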

[5] = NCI Yeast Anticancer Drug Screen. Data for the bub3 strain (AID 167); details: S. cerevisiae bub3 mutant strain, at 50.0 µM, active compounds read high
Method in brief: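 Part of a panel of yeast mutants defective in DNA damage repair or cell cycle regulation. Each strain is grown with compound, and inhibition is calculated relative to solvent-treated cultures.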

[6] = NCI Yeast Anticancer Drug Screen. Data for the mlh1 rad18 strain (AID 175); details: S. cerevisiae mlh1 rad18 strain growth inhibition; at 50.0 µM; active compounds read high
Method in brief: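 Compound-treated yeast growth, normalised to vehicle controls. Strain bears defined DNA repair mutations.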

Measured: growth inhibition

COc1ccc(COc2ccc([N+](=O)[O-])cc2)cc1
inactive: [1] -12.2% | [2] 5% | [3] -4.45% | [4] -9% | [5] -13.9% | [6] -2.25%

OC(Cc1cccnc1)(c1ccccc1)c1cccc2ccccc12 (stereo unspecified)
inactive: [1] 12.3% | [2] 13.8% | [3] -2.3% | [4] 7.45% | [5] 10.5% | [6] 13.9%

CSc1cccc(N)c1
inactive: [1] -23.6% | [2] -12.4% | [3] -46.1% | [4] 6.1% | [5] -6.8% | [6] -5.65%

O=C1C(=O)c2ccc3c(c2-c2cc4c(cc21)OCO4)OCO3
inactive: [1] -5.55% | [2] -17.1% | [3] -14.9% | [4] -5.55% | [5] -27.5% | [6] 18%

O=C1C(Cl)=C(N(C(=O)c2ccccc2)C(=O)c2ccccc2)C(=O)c2ccccc21
inactive: [1] 6.6% | [2] -3.7% | [6] -51.6%
active: [3] 83.2% | [4] 74% | [5] 86%

COc1ccc(C(Cc2ccccc2)Nc2ccccc2)cc1 (stereo unspecified)
inactive: [1] 4.1% | [2] -6.7% | [3] 28.6% | [4] -17% | [5] -0.95% | [6] -1.2%

N#Cc1c2nc3ccccc3nc2n2ccc3ccccc3c12
inactive: [1] -50% | [2] -61% | [3] -83.3% | [4] -13.1% | [5] -42.5% | [6] -71.7%

Cc1ccc(NC(=O)C2C3CC4OC(=O)C2C4C3)cc1 (stereo unspecified)
inactive: [1] -10.6% | [2] -4.45% | [3] 11.5% | [4] 0.55% | [5] 18.6% | [6] -16.6%

C=CC(=O)NC1CCCCC1
inactive: [1] -8.9% | [2] -10.9% | [3] -19.8% | [4] -8.9% | [5] -6.8% | [6] -22.4%

Cc1ccc(S(=O)(=O)SC(SCC(=O)c2ccc(Br)cc2)C(=O)c2ccc(Br)cc2)cc1 (stereo unspecified)
inactive: [1] 26.6% | [2] -10.4% | [3] 33.5% | [4] 19.9% | [5] -0.15% | [6] 13.2%

CCOC(=O)c1c(N=P(c2ccccc2)(c2ccccc2)c2ccccc2)nnc(-c2ccccc2)c1-c1ccccc1
inactive: [1] -36.4% | [2] -15.4% | [3] 10.9% | [4] 1.85% | [5] -6.55% | [6] 6.5%

CCCC(NC(=O)OCc1ccccc1)C(=O)NC(CCSC)C(=O)O (stereo unspecified) (Cbz-[Nva]-Met-OH; configuration not given here)
inactive: [1] -54.6% | [2] -1.6% | [3] -4.65% | [4] 11.5% | [5] -0.85% | [6] -5.95%

COc1ccc2c(Cl)ccnc2c1OC
inactive: [1] 15.3% | [2] 6.1% | [3] 10.9% | [4] -15% | [5] 23.4% | [6] 21.8%

CC[N+]1(C)CCOCC1
inactive: [1] -13.7% | [2] 3.35% | [3] -8.65% | [4] -21.9% | [5] -5.2% | [6] -8.15%

C1=Nc2ccccc2/C1=C/c1cccs1
inactive: [1] 35.5% | [2] 37% | [3] 12.1% | [4] -47.4% | [5] 13% | [6] 48.8%

NC(=O)c1ncc[nH]c1=O
inactive: [1] -0.65% | [2] 5.35% | [3] -12.6% | [4] 1.7% | [5] 4.2% | [6] -9.15%

O=C1C(OC(=O)c2ccccc2)=C(c2ccc(O)cc2)C(=O)C(OC(=O)c2ccccc2)=C1c1ccc(O)cc1
inactive: [1] 24.1% | [2] 0.45% | [3] 5.55% | [4] 9.75% | [5] 17.2% | [6] -44.6%

CCOC(=O)C(CC1OCCO1)C1=NC(C)(C)CC(C)O1 (stereo unspecified)
inactive: [1] -18.4% | [2] 1.2% | [3] -11.4% | [4] -0.05% | [5] -7% | [6] 3.85%

Cc1nc2ccccc2nc1CCC(=O)O
inactive: [1] -22.9% | [2] 4.25% | [3] -17.4% | [4] -23.6% | [5] -11.2% | [6] -6.65%

CC(O)C(C)[N+](=O)[O-] (stereo unspecified)
inactive: [1] 9.4% | [2] 0.5% | [3] -2.8% | [4] 11.6% | [5] 5.7% | [6] -1.05%

O=[N+]([O-])c1ccc(P(=O)(O)c2ccc([N+](=O)[O-])cc2)cc1
inactive: [1] 15% | [2] 17.6% | [3] 23.6% | [4] -25.9% | [5] -11% | [6] 34.7%

CC(=O)Nc1cc([N+](=O)[O-])c2[nH]c(=O)c3ccccc3c2c1
inactive: [1] -7.7% | [2] -6.7% | [3] -12.4% | [4] -9.45% | [5] -3.2% | [6] -0.15%

O=C(NC1CCCCC1)C1C2CC3OC(=O)C1C3C2 (stereo unspecified)
inactive: [1] -10.8% | [2] -19.2% | [3] 37.1% | [4] -27.6% | [5] 20.5% | [6] -10.1%

CCN(CC)CCCNc1ccc2nnn3c4ccc(O)cc4c(=O)c1c23
inactive: [1] -15.6% | [2] -7.9% | [3] -7.35% | [4] 25.3% | [5] -6.5% | [6] 6.65%

CC1c2ccccc2-c2ccccc21
inactive: [1] 10.2% | [2] -4.9% | [3] 7.25% | [4] -3.15% | [5] -1% | [6] 20.4%

O=c1[nH]c2cc(Cl)ccc2nc1C1=C(O)c2ccccc2C1
inactive: [1] 32% | [2] 12.7% | [3] 23.6% | [4] 3.35% | [5] 6.7% | [6] 30.6%

COc1ccc2c(c1)OC1c3ccccc3OCC21 (stereo unspecified)
inactive: [1] 26.1% | [2] 11.6% | [3] 15.8% | [4] 12.3% | [5] 27.9% | [6] 30.2%

CC(=O)Oc1ccc(C2OC(=O)c3ccccc3N2C(C)=O)cc1 (stereo unspecified)
inactive: [1] 4.05% | [2] 27.6% | [3] 12.7% | [4] -6.3% | [5] 34.6% | [6] 26.9%

COC(=O)c1ccc(CSc2ccccc2NC(=S)Nc2cccc(SC)c2)o1
inactive: [1] -15.2% | [2] -38.8% | [3] -18.6% | [4] 5.9% | [5] -31.9% | [6] -26.6%

O=S(=O)(c1ccccc1)n1c2c(c3ccccc31)Cc1ccccc1-2
inactive: [1] -3.75% | [2] 0.75% | [3] -16.9% | [4] -8.4% | [5] -2.1% | [6] -6.55%

O=C(O)c1cccc(=O)o1
inactive: [1] -3.35% | [2] -16.3% | [3] -11.3% | [4] 3.35% | [5] 7.1% | [6] -1.65%

CCOC(=O)CN1C(=O)C(=O)N(c2ccc(OC)c3ccccc23)C1=O
inactive: [1] -46.1% | [2] -17.2% | [3] -54.7% | [4] -40% | [5] -1.3% | [6] -27.6%

ClC1CCCCC1
inactive: [1] -12.8% | [2] -2.55% | [3] -0.35% | [4] -7.95% | [5] -7.2% | [6] -31.2%

Cc1[nH]c(-c2ccccc2)c2nc(N(C)C)oc(=O)c12
inactive: [1] -11.4% | [2] 29.3% | [3] 17.4% | [4] 10.5% | [5] 34.1% | [6] -5.25%

N#CNc1nc(N)cc(N)n1
inactive: [1] 2.25% | [2] 9.35% | [3] -1.5% | [4] -5.85% | [5] -1% | [6] -4.6%

C/C(N=NC(=S)N1CCC(C)CC1)=C1\C=CC=CN1O
inactive: [5] 48%
active: [1] 97.3% | [2] 91.5% | [3] 95.9% | [4] 87.2% | [6] 98.3%

Cc1cccc2c1C(=O)C1(Cc3ccccc3C1=O)C2 (stereo unspecified)
inactive: [1] -13.4% | [2] -6.95% | [3] -15.1% | [4] -5.15% | [5] 2.4% | [6] -3.2%

CC1(C)OCC(C2OC3OC(C)(C)OC3C2O)O1 (stereo unspecified)
inactive: [1] 4% | [2] 15.2% | [3] 10.5% | [4] -15.8% | [5] 11.7% | [6] 7.9%

COC(=O)c1nnn(-c2ccc(Cl)cc2Cl)c1N
inactive: [1] -6.35% | [2] -18% | [3] -14.6% | [4] 6.3% | [5] -19.3% | [6] 14%

c1ccc2c(c1)CCN2CCN1CCc2ccccc21
inactive: [1] 9.4% | [2] -12.4% | [3] 20.1% | [4] -7.6% | [5] 40.2% | [6] 11.6%

C/C(C#CC1=CCCCC1)=N\Nc1ccc([N+](=O)[O-])cc1[N+](=O)[O-]
inactive: [1] -3.45% | [2] -24.4% | [3] -8.1% | [4] -4.3% | [5] -7.75% | [6] 1.1%
